Inconclusive results are not listed. Where a call stands in place of a potency, no number is given. Unmarked numbers belong to inactive results. The source made the active and inactive calls. Calls follow the shape of the dose curve; as a rule, active = well fitted cell-killing curve with a large enough effect in the repeat runs; inconclusive = weak or mixed curves; inactive = no such curve, though single readings can be large or run the other way.

The assay is described as follows: qHTS assay to identify small molecule agonists of the peroxisome proliferator-activated receptor delta (PPARd) signaling pathway - cell viability counter screen (AID 743211). Also: nearly all actives have a fitted effect of over 55% in size. The note with it: PPARd-bla HEK293H viability, CellTiter-Glo luminescence, 17 h; series mostly up to 62.6 µM; activity change, negative = cytotoxicity: at the top concentration. In outline: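 HEK293H PPARd-bla, 3000 cells/well; 5 h preincubation 37C/5% CO2; cpd in DMSO, 17 h 37C; B/G FRET substrate 2 h RT; CellTiter-Glo 30 min RT, luminescence.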
For the molecule `CCOC(=O)C(C)Oc1ccc(Oc2cnc3cc(Cl)ccc3n2)cc1` (configuration not stated), the Potency result was “inactive”. In the case of `COC(=O)CC(=O)OC`, the Potency entry was “inactive”. As for `C=C[Si](OCCOC)(OCCOC)OCCOC`, the Potency entry was “inactive”.

Take `CN(C)/N=N/c1nc[nH]c1C(N)=O`: the Potency result was “inactive”. Same read-out and setting: for `c1ccc2c(c1)[nH]c1ccccc12` the value was “inactive”; for `CCCCCCC(C)O` (configuration not stated), “inactive”; for `CC(C)[N+](C)(CCOC(=O)C1c2ccccc2Oc2ccccc21)C(C)C`, “inactive”. As for `COC(=O)c1ccc(C)cc1`, the Potency result is “inactive”.

With `CCc1cccc2c3c([nH]c12)C(CC)(CC(=O)O)OCC3` (configuration not stated), the Potency entry is “inactive”. Still for that read-out and setting: for `CCCCCCCCCCCCCO` the value was “inactive”; for `Cc1ccc(C(C)(C)C)cc1`, “inactive”. For `CCO[Si](CCCNC(N)=O)(OCC)OCC`, the Potency result was “inactive”. For `OC[C@H]1O[C@@H]2O[C@H]3[C@H](O)[C@@H](O)[C@@H](O[C@H]4[C@H](O)[C@@H](O)[C@@H](O[C@H]5[C@H](O)[C@@H](O)[C@@H](O[C@H]6[C@H](O)[C@@H](O)[C@@H](O[C@H]7[C@H](O)[C@@H](O)[C@@H](O[C@H]1[C@H](O)[C@H]2O)O[C@@H]7CO)O[C@@H]6CO)O[C@@H]5CO)O[C@@H]4CO)O[C@@H]3CO`, the Potency result is “inactive”. For `CC1(C)O[C@@H]2C[C@H]3[C@@H]4C[C@H](F)C5=CC(=O)C=C[C@]5(C)[C@@]4(F)[C@@H](O)C[C@]3(C)[C@]2(C(=O)CO)O1`, the Potency result is “inactive”. The same measure, in the same setting: for `CN(C)C` the value was “inactive”; for `CCC(Cc1c(I)cc(I)c(N)c1I)C(=O)O` (configuration not stated), “inactive”; for `Cc1ccc([N+](=O)[O-])c(C)c1`, “inactive”. Same read-out and setting: for `O=C1CCc2ccccc2O1` the value was “inactive”; for `[Na+]`, “inactive”. Still for that read-out and setting: for `C1COCCN1` the value was “inactive”; for `Nc1cc(Cl)c(N)c(Cl)c1`, “inactive”; for `FC(F)(F)C(Cl)Br` (configuration not stated), “inactive”.

Consider `CNC[C@H](O)c1ccc(O)c(O)c1`, for which the Potency entry was “inactive”.

Take `Cc1ccc(S(=O)(=O)O)cc1C`: the Potency result was “inactive”. Still for that read-out and setting: for `CC1(C)C(C=C(Cl)Cl)C1C(=O)OCc1cccc(Oc2ccccc2)c1` (configuration not stated) the value was “inactive”; for `Cc1ccc(N)c([N+](=O)[O-])c1`, “inactive”.

As for `O=C(O)c1cc(=O)[nH]c(=O)[nH]1`, the “activity change, negative = cytotoxicity” value was -1.98%.
